In PubChem BioAssay (NCI):
The panel holds about 79,000 compounds, 15% with a hit somewhere; the sample as a whole holds those more often. Activity calls are given as the source filed them. Rule as the data show it: active = growth inhibition above about 70%; inactive = the rest.

Experiments:
[1] = NCI Yeast Anticancer Drug Screen. Data for the rad50 strain (AID 155);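 also: 0% = growth of vehicle-only cultures of the same strain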; conditions: S. cerevisiae rad50 strain growth inhibition, hits give high values
In short: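 Yeast carrying a defined DNA repair defect were exposed to test compounds, and growth was compared with vehicle-treated controls to give percent inhibition.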

[2] = NCI Yeast Anticancer Drug Screen. Data for the mec2-1 strain (AID 157); conditions: S. cerevisiae mec2-1 strain, hits give high values
In short: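 Compounds were applied to mec2-1 yeast cells. Their growth was then compared with that of vehicle-treated cultures to give growth inhibition.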

[3] = NCI Yeast Anticancer Drug Screen. Data for the sgs1 mgt1 strain (AID 161);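 also: 0% = growth of cultures given vehicle only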; conditions: S. cerevisiae sgs1 mgt1 strain, hits give high values
In short: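 This yeast growth screen uses a strain with defined DNA-repair lesions; compound-treated growth is compared with vehicle-treated growth.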

[4] = NCI Yeast Anticancer Drug Screen. Data for the cln2 rad14 strain (AID 165);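 also: 0% = growth equal to vehicle treated cultures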; conditions: S. cerevisiae cln2 rad14 strain, hits give high values
In short: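 Strain: cln2 rad14 yeast, altered in cell cycle control and DNA damage repair. Read-out: growth inhibition vs vehicle.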

[5] = NCI Yeast Anticancer Drug Screen. Data for the bub3 strain (AID 167); conditions: S. cerevisiae bub3 mutant strain, hits give high values
In short: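 Compounds were applied to a genetically altered yeast strain carrying a cell-cycle control defect. Growth inhibition was scored against vehicle-treated controls.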

[6] = NCI Yeast Anticancer Drug Screen. Data for the mlh1 rad18 strain (AID 175); conditions: S. cerevisiae mlh1 rad18 strain growth inhibition, hits give high values
In short: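 A repair-deficient yeast strain is exposed to test compound, and growth is scored relative to vehicle-treated controls.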

[7] = at 5.0 µM (retest, dose inferred, filed as 0.5)
[8] = at 50.0 µM (retest, dose inferred, filed as 5.0)

Measured: growth inhibition

CC1(C)[C@H]2CC[C@]1(C)[C@H](OC(=O)NNC(=O)O[C@@H]1C[C@@H]3CC[C@@]1(C)C3(C)C)C2
inactive: [1]; [7] 33% | [1]; at 50.0 µM 11.3% | [2]; [7] 37% | [2]; [8] 59% | [2]; at 50.0 µM 22.4% | [3]; [7] 26% | [3]; [8] 35% | [3]; at 50.0 µM 53% | [4]; [7] 30% | [4]; [8] 38% | [4]; at 50.0 µM 47.4% | [5]; [7] 35% | [5]; [8] 51% | [5]; at 50.0 µM 67.2% | [6]; [7] 38% | [6]; [8] 68% | [6]; at 50.0 µM -16%
active: [1]; [8] 74%

O=C(/C=N/O)Nc1ccc(Cl)c(I)c1
inactive: [1]; [7] -32% | [2]; [7] -15% | [3]; [7] -17% | [4]; [7] 5% | [5]; [7] -9% | [6]; [7] -24%
active: [1]; [8] 83% | [1]; at 50.0 µM 85.2% | [2]; [8] 87% | [2]; at 50.0 µM 86.5% | [3]; [8] 85% | [3]; at 50.0 µM 80.2% | [4]; [8] 88% | [4]; at 50.0 µM 81.9% | [5]; [8] 93% | [5]; at 50.0 µM 86.8% | [6]; [8] 92% | [6]; at 50.0 µM 84.6%

Cc1ccc(NC(=O)Oc2ccc(OC(=O)Cc3ccccc3)cc2)cc1NC(=O)Oc1ccc(OC(=O)Cc2ccccc2)cc1
active: [1]; [8] 97% | [1]; at 50.0 µM 99.2% | [2]; [8] 94% | [2]; at 50.0 µM 99.4% | [3]; [8] 89% | [3]; at 50.0 µM 99.2% | [4]; [8] 93% | [4]; at 50.0 µM 98.2% | [5]; [8] 98% | [5]; at 50.0 µM 99% | [6]; [8] 98% | [6]; at 50.0 µM 99.1%
inactive: [1]; [7] 10% | [2]; [7] 43% | [3]; [7] 2% | [4]; [7] 10% | [5]; [7] 15% | [6]; [7] 2%

COc1ccc2c(c1)C(O)=C(CC=C(C)C)C(=O)C2=O
active: [6]; [8] 79%
inactive: [1]; [7] -2% | [1]; [8] 16% | [1]; at 50.0 µM 26.8% | [2]; [7] 22% | [2]; [8] 46% | [2]; at 50.0 µM 35% | [3]; [7] 27% | [3]; [8] 61% | [3]; at 50.0 µM 20.2% | [4]; [7] 7% | [4]; [8] 1% | [4]; at 50.0 µM 46.3% | [5]; [7] 8% | [5]; [8] 23% | [5]; at 50.0 µM 4.1% | [6]; [7] 35% | [6]; at 50.0 µM 41.4%

CC(C=O)=C(c1ccccc1)c1ccccc1
inactive: [1]; [7] -147% | [1]; [8] -157% | [1]; at 50.0 µM 23.8% | [2]; [7] -50% | [2]; [8] -56% | [2]; at 50.0 µM 24.6% | [3]; [7] -57% | [3]; [8] -64% | [3]; at 50.0 µM 49.2% | [4]; [7] -54% | [4]; [8] -56% | [4]; at 50.0 µM 23.8% | [5]; [7] -62% | [5]; [8] -74% | [5]; at 50.0 µM 0.3% | [6]; [7] -115% | [6]; [8] -111% | [6]; at 50.0 µM 28.4%

O=C1c2scc(-c3ccccc3)c2-n2cccc21
active: [1]; [8] 96% | [1]; at 50.0 µM 78.5% | [2]; [8] 95% | [2]; at 50.0 µM 90.1% | [3]; [8] 87% | [3]; at 50.0 µM 82.5% | [4]; [8] 81% | [4]; at 50.0 µM 80.8% | [5]; [8] 94% | [5]; at 50.0 µM 79% | [6]; [8] 94% | [6]; at 50.0 µM 88.2%
inactive: [1]; [7] -6% | [2]; [7] -10% | [3]; [7] 2% | [4]; [7] 10% | [5]; [7] -16% | [6]; [7] -16%

Cc1cc(NCCCCCCCNc2cc(C)nc3cc(N)ccc23)c2ccc(N)cc2n1
active: [1]; [8] 85% | [1]; at 50.0 µM 79.6% | [2]; [8] 76% | [2]; at 50.0 µM 85.5% | [3]; [8] 78% | [3]; at 50.0 µM 86% | [4]; at 50.0 µM 82% | [5]; [8] 82% | [5]; at 50.0 µM 87% | [6]; [8] 83% | [6]; at 50.0 µM 91.5%
inactive: [1]; [7] 4% | [2]; [7] -11% | [3]; [7] 12% | [4]; [7] 12% | [4]; [8] 45% | [5]; [7] -12% | [6]; [7] -3%

COC1/C=C\OC2(C)Oc3c(C)c(O)c4c(c3C2=O)C(=O)C=C(NC(=O)C(C)=C/C=C\C(C)C(O)C(C)C2OC(C)(C)OC(C1C)C2C)C4=O (stereo not given)
inactive: [1]; [7] -4% | [1]; at 50.0 µM 28.9% | [2]; [7] 24% | [2]; [8] 37% | [2]; at 50.0 µM 33.5% | [3]; [7] 1% | [3]; [8] 52% | [3]; at 50.0 µM 41.8% | [4]; [7] 19% | [4]; at 50.0 µM 31.9% | [5]; [7] -3% | [5]; at 50.0 µM 14.9% | [6]; [7] 1% | [6]; at 50.0 µM 38.5%
active: [1]; [8] 93% | [4]; [8] 74% | [5]; [8] 93% | [6]; [8] 77%

COc1cc(/C=C/C(=O)c2ccc(O)c(OC)c2)ccc1O
inactive: [1]; [7] 20% | [1]; [8] 38% | [1]; at 50.0 µM 14% | [2]; [7] 16% | [2]; [8] 29% | [2]; at 50.0 µM 47.8% | [3]; [7] 9% | [3]; [8] 26% | [3]; at 50.0 µM 54% | [4]; [7] 8% | [4]; [8] 27% | [4]; at 50.0 µM 34.2% | [5]; [7] 17% | [5]; [8] 67% | [5]; at 50.0 µM 56.1% | [6]; [7] 18% | [6]; [8] 31% | [6]; at 50.0 µM 6.6%

O=[N+]([O-])c1ccccc1NCCO
inactive: [1]; [7] 1% | [1]; [8] -2% | [1]; at 50.0 µM -10.2% | [2]; [7] 3% | [2]; [8] 0% | [2]; at 50.0 µM -5.65% | [3]; [7] -2% | [3]; [8] -12% | [3]; at 50.0 µM -0.15% | [4]; [7] 2% | [4]; [8] 4% | [4]; at 50.0 µM 28.8% | [5]; [7] 3% | [5]; [8] 2% | [5]; at 50.0 µM -14.2% | [6]; [7] 2% | [6]; [8] 3% | [6]; at 50.0 µM -24.9%
